Measurements from PubChem BioAssay AID1259240 (Keith Lab, Institute of Cancer Science, University of …, 2017).
A number with no mark means an inactive call. The source made the active and inactive calls. No stated cut-off is given here; in the data, active means fold change mostly below about -2 (no sharp cut-off); inactive means mostly above about -1.8.

Assay: modulation of TERT promoter-driven luciferase – cell-based, luciferase reporter, human, primary screen (AID 1259240)
Conditions: A2780 TERT promoter luciferase reporter, 16 h; at 20 µM, fold versus average of vehicle-only wells

Row | Structure (SMILES) | fold change | outcome
1 | N#Cc1cn(CC(=O)NCCc2c[nH]c3ccccc23)c2ccccc12 | -1.14 | –
2 | CN(C)C(=O)c1ccc2c(c1)n(C)c(=O)n2C | 1.05 | –
3 | CC(=O)c1cccc(NC(=O)Nc2ccc3snnc3c2)c1 | -1.05 | –
4 | CN1CCc2c(sc3c2C(=O)NC(c2ccc(OC(=O)c4ccccc4Cl)cc2)N3)C1 (centres undefined) | -1.85 | –
5 | CCC(CC)COC(=O)C1=C(C)NC(=O)CC1c1ccccc1C (centres undefined) | 1.08 | –
6 | N=C1/C(=C/c2ccc(SCc3ccco3)o2)C(=O)N=C2SC=C(c3ccccc3)N12 | -1.25 | –
7 | c1ccc(Nc2c(-c3ccc(N4CCOCC4)cc3)nc3cnccn23)cc1 | 1.08 | –
8 | COc1ccc(Nc2c(-c3c[nH]c4ccccc34)nc3cnccn23)cc1 | -1.09 | –
9 | COc1ccc(S(=O)(=O)NC(C)(C)C)cc1-c1nnc2c3ccccc3c(C)nn12 | -1.62 | –
10 | CN(C)c1nc(C(=O)OCCO)nc(N(C)C)n1 | -3.45 (active) | –
11 | CCCN(CCC)C(=O)Cn1c(=O)oc2cc(S(=O)(=O)N3CC(C)CC(C)C3)ccc21 (centres undefined) | 1.03 | –
12 | CCOC(=O)c1nn(-c2ccc(F)cc2)c(=O)c2c(NC(=O)CCCl)scc12 | -3.04 (active) | –
13 | COc1cccc(C(=O)Cn2c(=O)n(C3CCCC3)c(=O)c3cc(OC)c(OC)cc32)c1 | -1.38 | –
14 | CCCN1C(=O)C2(/C(=C(/O)c3ccc(C)cc3)C(=O)C(=O)N2CCOC)c2ccccc21 (centres undefined) | 1.26 | –
15 | CCOC(=O)C1CCCN(c2c(OCC)c(=O)c2=O)C1 (centres undefined) | 1.23 | –
16 | C1=C(c2cccnc2)Nc2nc3ccccc3n2C1c1cccs1 (centres undefined) | – | inactive
17 | CC(C)C(NS(=O)(=O)c1ccc2c(c1)oc(=O)n2C)C(=O)NCc1cccs1 (centres undefined) | -1.35 | –
18 | O=C1CC(c2ccc(F)c(F)c2)c2cc3c(cc2N1)OCO3 (centres undefined) | 1.27 | –
19 | COc1ccc(Nc2ncc(F)c(N3CCOCC3)n2)cc1 | -3.37 (active) | –
20 | CC(C)CNC(=O)CSc1nc(-c2cccs2)cc(C(F)(F)F)n1 | -2.24 (active) | –
21 | Cc1ccc(C(C)C)cc1OCC(O)Cn1cnc2ccccc21 (centres undefined) | -1.17 | –
22 | CS(=O)(=O)Nc1ccc(C2=NN(C(=O)c3ccco3)C(c3ccco3)C2)cc1 (centres undefined) | 1.01 | –

Row | Structure (SMILES) | fold change | outcome
23 | Cc1cccc2nc(COc3ccc(Cl)cc3)cn12 | -4.52 (active) | –
24 | O=C1CCCC2=C1C(c1ccccc1Cl)n1nc(-c3ccccc3)nc1N2 (centres undefined) | – | inactive
25 | COCCN1C(=O)c2oc3ccc(F)cc3c(=O)c2C1c1cccc(O)c1 (centres undefined) | -1.86 | –
26 | CC(=O)NCCNC(=O)c1cccn2c(=O)c3c4c(sc3nc12)CCCC4 | -1.41 | –
27 | Clc1ccc(CNc2ncnc3nc[nH]c23)cc1 | 2.09 (active) | –
28 | CCOC(=O)C1CCCN(c2c(NCC3COc4ccccc4O3)c(=O)c2=O)C1 (centres undefined) | 1.35 | –
29 | CCc1cccc2c1NC(=O)C2(O)CC(=O)c1cccs1 (centres undefined) | 1.14 | –
30 | CCCCNC(=O)CCN1C(=O)c2ccccc2S1(=O)=O | -1.02 | –
31 | COc1ccc(C2c3c(n[nH]c3C)C(=O)N2c2ccc(Br)cc2)c(OC)c1 (centres undefined) | -1.34 | –
32 | CCOC(=O)N1CCC(Nc2c(NC3CCCCC3C)c(=O)c2=O)CC1 (centres undefined) | -1.05 | –
33 | Cn1c(-c2ccc(N)cc2)nc2cc(N)ccc21 | -1.51 | –
34 | CN(C)S(=O)(=O)N(CC(=O)Nc1ccccc1F)c1ccccc1 | -1.38 | –
35 | CC(=O)c1ccc2c(c1)c1ccccc1n2C | -3.04 (active) | –
36 | CC(=O)Oc1ccccc1-c1nc2s/c(=C\c3cccc(Br)c3)c(=O)n2n1 | 1.36 | –
37 | CCN1CCN(S(=O)(=O)c2ccc3[nH]c(=O)oc3c2)CC1 | 1.02 | –
38 | CCOC(=O)N1CCC(Nc2c(N3CCN(c4ccccc4)CC3)c(=O)c2=O)CC1 | -1.05 | –
39 | CCOC(=O)c1c(CN2CCOCC2)oc2ccc(OC)cc12 | -1.29 | –
40 | O=C1Nc2ccccc2/C1=C\c1cn(Cc2ccccc2F)c2ccccc12 | -1.04 | –
41 | Cc1nc2ncccn2c1-c1csc(Nc2ccc(Cl)cc2)n1 | -2.31 (active) | –
42 | CCOC(=O)C1CCCN(c2c(NCCCN3CC(C)CC(C)C3)c(=O)c2=O)C1 (centres undefined) | -1.02 | –
43 | c1ccn2c(SCc3ccc4c(c3)OCCO4)nnc2c1 | 1.6 | –
44 | CCCCN(C)C(=O)Cn1ncc2c3ccccc3n(C)c2c1=O | 1.16 | –
